From PubChem BioAssay AID1159580 (chemical genetic matrix, 2015)
Hit rate of the full screen: of about 5,500 compounds, about 2,000 (36%) were called active. Another 18% or so got no clear call; they are omitted. Rule as the data show it: active = normalized growth mostly below about 0.91 (no sharp cut-off); inconclusive = no clear call, values can overlap the other calls; inactive = mostly above about 0.92. The list shows a part of the results.

Test: chemical genetic growth profiling, strain panel (AID 1159580);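 also: tested at 20 µM; growth read once vehicle control cultures reached saturation at 30 °C; 1 = growth at the plate median or of vehicle wells; lower values mean less growth of the strain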
Conditions: S. cerevisiae deletion strains, growth OD

Measured: normalized growth

O=C(CCCN1CCC2(CC1)C(=O)N(CCc1ccc(N=C=S)cc1)CN2c1ccccc1)c1ccc(F)cc1
inactive: locus YAL040C, strain CLN3, active compounds read low 1.04 | locus YCL061C, strain MRC1 (second series), active compounds read low 0.982 | locus YDR363W, strain ESC2, active compounds read low 0.972 | locus YER002W, strain NOP16, active compounds read low 1.03 | locus YGR229C, strain SMI1, active compounds read low 0.984 | locus YJR075W, strain HOC1, active compounds read low 0.968 | locus YMR263W, strain SAP30, active compounds read low 0.987 | locus YMR307W, strain GAS1, active compounds read low 0.982 | locus YNL175C, strain NOP13, active compounds read low 1 | locus YNL197C, strain WHI3, active compounds read low 1.02 | locus YNL224C, strain SQS1, active compounds read low 1.05 | locus YNL322C, strain KRE1, active compounds read low 0.948 | locus YOR083W, strain WHI5 (second series), active compounds read low 1.08 | locus YPL055C, strain LGE1, active compounds read low 0.916 | locus YPL241C, strain CIN2, active compounds read low 0.984
